Results from paper PMC7862700, “An all-to-all approach to the identification of sequence-specific readers for epigenetic DNA modifications on cytosine”.

Legend:
Experiment in all cases: DAPPL (digital affinity profiling via proximity ligation, sequencing); 10 mM Tris-HCl pH 7.5, 50 mM NaCl, 1 mM DTT, 4% glycerol, room temperature, 30 min; GST-TFs on glutathione beads, 16-mer random dsDNA library, 0.1% formaldehyde crosslink after washing; high values mean tight binding
FEV = target: T1, FEV (Homo sapiens, UniProt Q99581 1-238); settings: protein: recombinant; tags: N-terminal GST; dsDNA, one strand shown
T1 sequence: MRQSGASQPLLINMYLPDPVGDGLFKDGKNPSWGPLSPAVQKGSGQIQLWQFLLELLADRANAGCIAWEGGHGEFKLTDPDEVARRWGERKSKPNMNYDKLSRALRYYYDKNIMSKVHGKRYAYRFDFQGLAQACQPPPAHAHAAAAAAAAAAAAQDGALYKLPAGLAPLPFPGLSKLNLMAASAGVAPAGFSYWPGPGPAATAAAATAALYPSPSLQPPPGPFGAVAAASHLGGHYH
Summary of the method: (§1)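 Binding signal is each hexamer's read frequency for a factor divided by its frequency in the tag-only sample. The factors were GST-fused human transcription factors from yeast, captured on glutathione beads, DNA-barcoded and pooled with that sample. Pools were incubated with 200 nmole of a random double-stranded 16-mer DNA library in Tris/NaCl/DTT/glycerol buffer at room temperature for 30 min, then washed, crosslinked with 0.1% formaldehyde, proximity-ligated with BsaI/T4 ligase (1 h, 37 °C), PCR-amplified and sequenced on an Illumina NextSeq500.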

ETV5 = ETV5 (Homo sapiens, UniProt P41161 1-510); settings: protein: recombinant; tags: N-terminal GST; dsDNA, one strand shown
Sequence of ETV5 (P41161 whole entry): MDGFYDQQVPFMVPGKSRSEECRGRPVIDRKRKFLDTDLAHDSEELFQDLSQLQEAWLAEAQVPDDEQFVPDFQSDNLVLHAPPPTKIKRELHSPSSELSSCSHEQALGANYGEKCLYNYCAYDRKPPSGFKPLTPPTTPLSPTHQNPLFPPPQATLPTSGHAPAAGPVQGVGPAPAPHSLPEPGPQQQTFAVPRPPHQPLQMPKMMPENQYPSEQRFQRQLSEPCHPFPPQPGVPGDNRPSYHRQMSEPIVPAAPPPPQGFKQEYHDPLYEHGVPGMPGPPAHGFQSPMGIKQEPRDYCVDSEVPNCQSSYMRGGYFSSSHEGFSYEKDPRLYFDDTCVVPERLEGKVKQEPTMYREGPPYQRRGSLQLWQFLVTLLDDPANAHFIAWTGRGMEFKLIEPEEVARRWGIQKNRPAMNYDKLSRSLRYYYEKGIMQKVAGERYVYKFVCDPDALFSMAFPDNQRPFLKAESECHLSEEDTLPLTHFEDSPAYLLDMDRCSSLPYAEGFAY
Summary of the method: as §1

HSF1 = HSF1 (Homo sapiens, UniProt Q00613 1-529); settings: protein: recombinant; tags: N-terminal GST; chain copies: 3; dsDNA, one strand shown
Sequence of HSF1 (Q00613 whole entry): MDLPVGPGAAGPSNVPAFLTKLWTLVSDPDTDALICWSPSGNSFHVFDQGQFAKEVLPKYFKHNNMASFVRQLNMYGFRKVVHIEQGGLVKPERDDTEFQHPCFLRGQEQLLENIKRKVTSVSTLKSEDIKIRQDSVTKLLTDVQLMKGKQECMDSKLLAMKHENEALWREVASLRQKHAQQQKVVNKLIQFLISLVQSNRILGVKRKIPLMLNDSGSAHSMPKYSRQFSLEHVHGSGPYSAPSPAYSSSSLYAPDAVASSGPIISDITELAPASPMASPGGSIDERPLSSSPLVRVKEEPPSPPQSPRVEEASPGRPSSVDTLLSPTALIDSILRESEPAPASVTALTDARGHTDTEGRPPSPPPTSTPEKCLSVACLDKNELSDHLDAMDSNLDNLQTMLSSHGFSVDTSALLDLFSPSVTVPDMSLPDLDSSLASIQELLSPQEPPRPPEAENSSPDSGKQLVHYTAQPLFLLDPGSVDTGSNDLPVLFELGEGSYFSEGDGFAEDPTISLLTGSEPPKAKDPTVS
Summary of the method: as §1

SPIC = target: T2, SPIC (Homo sapiens, UniProt Q8N5J4 1-248); settings: protein: recombinant; tags: N-terminal GST; dsDNA, one strand shown
T2 sequence: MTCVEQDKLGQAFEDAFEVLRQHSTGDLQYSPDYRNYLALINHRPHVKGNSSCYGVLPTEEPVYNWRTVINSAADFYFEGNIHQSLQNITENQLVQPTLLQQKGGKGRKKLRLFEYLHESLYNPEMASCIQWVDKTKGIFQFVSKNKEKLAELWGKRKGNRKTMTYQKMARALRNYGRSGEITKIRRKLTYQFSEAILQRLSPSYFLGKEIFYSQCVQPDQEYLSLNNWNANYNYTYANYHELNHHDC
Summary of the method: as §1

ELF4 = ELF4 (Homo sapiens, UniProt Q99607 1-663); settings: protein: recombinant; tags: N-terminal GST; dsDNA, one strand shown
Sequence of ELF4 (Q99607 whole entry): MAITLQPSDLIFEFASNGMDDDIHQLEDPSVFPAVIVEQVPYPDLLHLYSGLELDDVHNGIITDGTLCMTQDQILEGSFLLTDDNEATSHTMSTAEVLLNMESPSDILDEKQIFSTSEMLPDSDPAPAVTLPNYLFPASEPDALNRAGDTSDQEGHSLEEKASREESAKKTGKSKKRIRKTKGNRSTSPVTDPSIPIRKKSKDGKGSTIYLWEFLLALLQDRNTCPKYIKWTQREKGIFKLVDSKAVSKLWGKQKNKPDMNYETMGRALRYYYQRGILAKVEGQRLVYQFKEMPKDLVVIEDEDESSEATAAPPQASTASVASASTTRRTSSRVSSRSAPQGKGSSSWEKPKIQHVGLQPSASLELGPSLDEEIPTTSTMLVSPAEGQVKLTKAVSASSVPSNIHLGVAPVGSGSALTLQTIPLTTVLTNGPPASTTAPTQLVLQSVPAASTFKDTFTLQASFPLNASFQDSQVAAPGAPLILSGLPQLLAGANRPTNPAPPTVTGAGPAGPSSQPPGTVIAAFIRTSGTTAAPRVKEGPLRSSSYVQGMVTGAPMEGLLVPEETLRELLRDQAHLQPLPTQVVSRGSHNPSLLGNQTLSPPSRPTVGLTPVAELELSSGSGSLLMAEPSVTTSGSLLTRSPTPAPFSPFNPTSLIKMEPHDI
Summary of the method: as §1

ELK4 = target: T3, ELK4 (Homo sapiens, UniProt P28324-2 1-405); settings: protein: recombinant; tags: N-terminal GST; dsDNA, one strand shown
T3 sequence: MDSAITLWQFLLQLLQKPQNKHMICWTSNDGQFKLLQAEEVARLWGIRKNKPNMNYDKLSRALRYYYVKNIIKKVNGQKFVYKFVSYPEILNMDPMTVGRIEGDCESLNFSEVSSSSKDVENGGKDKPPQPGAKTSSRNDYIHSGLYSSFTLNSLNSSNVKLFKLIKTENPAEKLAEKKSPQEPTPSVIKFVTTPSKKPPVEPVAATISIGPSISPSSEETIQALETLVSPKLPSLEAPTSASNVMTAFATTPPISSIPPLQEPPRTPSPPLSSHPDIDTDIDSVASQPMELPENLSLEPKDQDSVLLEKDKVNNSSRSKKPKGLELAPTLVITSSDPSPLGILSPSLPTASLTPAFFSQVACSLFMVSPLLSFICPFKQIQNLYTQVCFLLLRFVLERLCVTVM
Summary of the method: as §1

ETV2 = target: T4, ETV2 (Homo sapiens, UniProt O00321 1-342); settings: protein: recombinant; tags: N-terminal GST; dsDNA, one strand shown
T4 sequence: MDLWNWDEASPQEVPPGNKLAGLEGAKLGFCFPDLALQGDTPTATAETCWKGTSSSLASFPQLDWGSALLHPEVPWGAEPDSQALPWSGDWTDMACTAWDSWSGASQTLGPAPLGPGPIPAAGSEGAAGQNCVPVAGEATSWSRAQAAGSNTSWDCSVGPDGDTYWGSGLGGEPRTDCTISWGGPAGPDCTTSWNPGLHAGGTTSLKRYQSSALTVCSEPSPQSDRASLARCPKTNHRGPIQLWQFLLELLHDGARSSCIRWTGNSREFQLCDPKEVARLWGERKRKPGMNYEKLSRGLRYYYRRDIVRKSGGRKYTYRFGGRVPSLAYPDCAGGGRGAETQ
Summary of the method: as §1

ELF3 = target: T5, ELF3 (Homo sapiens, UniProt P78545 1-371); settings: protein: recombinant; tags: N-terminal GST; dsDNA, one strand shown
T5 sequence: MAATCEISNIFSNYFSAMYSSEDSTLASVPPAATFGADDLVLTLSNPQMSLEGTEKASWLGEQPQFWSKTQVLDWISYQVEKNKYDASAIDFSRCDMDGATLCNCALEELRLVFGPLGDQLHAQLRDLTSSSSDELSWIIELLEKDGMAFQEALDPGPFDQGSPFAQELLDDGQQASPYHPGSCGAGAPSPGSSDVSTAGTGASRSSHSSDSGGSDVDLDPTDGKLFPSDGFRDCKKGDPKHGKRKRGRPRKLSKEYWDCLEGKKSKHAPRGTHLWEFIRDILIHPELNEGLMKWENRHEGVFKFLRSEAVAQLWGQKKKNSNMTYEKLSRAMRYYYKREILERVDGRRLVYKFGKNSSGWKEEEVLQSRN
Summary of the method: as §1

CRX = CRX (Homo sapiens, UniProt O43186 1-299); settings: protein: recombinant; tags: N-terminal GST; dsDNA, one strand shown
Sequence of CRX (O43186 whole entry): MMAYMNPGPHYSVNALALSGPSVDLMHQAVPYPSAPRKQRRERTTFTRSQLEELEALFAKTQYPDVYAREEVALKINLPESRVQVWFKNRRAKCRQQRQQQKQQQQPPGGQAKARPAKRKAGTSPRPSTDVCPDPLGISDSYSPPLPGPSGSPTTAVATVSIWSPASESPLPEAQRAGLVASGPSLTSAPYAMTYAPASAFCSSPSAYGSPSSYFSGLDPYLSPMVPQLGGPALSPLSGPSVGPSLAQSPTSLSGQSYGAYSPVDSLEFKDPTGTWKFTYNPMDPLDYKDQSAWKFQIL
Summary of the method: as §1

ETV1 = ETV1 (Homo sapiens, UniProt P50549 1-477); settings: protein: recombinant; tags: N-terminal GST; dsDNA, one strand shown
Sequence of ETV1 (P50549 whole entry): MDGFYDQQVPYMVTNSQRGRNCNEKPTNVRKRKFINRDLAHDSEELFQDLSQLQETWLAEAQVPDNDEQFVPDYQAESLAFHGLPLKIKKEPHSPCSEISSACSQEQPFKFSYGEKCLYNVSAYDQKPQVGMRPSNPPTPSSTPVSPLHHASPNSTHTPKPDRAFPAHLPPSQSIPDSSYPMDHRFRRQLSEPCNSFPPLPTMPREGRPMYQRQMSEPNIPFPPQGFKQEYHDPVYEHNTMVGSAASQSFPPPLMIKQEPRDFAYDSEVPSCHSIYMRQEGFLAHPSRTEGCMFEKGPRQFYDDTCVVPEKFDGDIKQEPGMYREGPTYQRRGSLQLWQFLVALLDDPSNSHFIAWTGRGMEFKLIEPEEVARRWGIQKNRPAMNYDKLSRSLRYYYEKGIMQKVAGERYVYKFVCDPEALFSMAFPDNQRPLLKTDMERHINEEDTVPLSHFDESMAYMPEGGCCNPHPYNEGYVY
Summary of the method: as §1

ERF = target: T6, ERF (Homo sapiens, UniProt P50548 1-548); settings: protein: recombinant; tags: N-terminal GST; dsDNA, one strand shown
T6 sequence: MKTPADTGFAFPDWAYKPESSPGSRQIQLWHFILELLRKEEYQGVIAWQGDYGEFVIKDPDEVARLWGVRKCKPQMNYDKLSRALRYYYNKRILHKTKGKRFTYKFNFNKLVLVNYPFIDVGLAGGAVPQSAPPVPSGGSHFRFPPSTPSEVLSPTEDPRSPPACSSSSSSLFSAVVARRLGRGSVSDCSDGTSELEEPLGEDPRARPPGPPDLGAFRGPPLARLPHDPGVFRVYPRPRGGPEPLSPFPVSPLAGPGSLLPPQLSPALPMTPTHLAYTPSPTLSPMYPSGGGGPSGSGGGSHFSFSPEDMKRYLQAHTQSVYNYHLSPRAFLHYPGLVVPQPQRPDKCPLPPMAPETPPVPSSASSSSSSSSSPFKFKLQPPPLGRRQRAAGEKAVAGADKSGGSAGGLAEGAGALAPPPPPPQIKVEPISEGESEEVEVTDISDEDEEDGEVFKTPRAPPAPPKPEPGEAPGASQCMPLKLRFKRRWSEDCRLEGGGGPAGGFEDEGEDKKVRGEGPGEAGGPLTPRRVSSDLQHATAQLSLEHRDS
Summary of the method: as §1

ETV3L = target: T7, ETV3L (Homo sapiens, UniProt Q6ZN32 1-361); settings: protein: recombinant; tags: N-terminal GST; dsDNA, one strand shown
T7 sequence: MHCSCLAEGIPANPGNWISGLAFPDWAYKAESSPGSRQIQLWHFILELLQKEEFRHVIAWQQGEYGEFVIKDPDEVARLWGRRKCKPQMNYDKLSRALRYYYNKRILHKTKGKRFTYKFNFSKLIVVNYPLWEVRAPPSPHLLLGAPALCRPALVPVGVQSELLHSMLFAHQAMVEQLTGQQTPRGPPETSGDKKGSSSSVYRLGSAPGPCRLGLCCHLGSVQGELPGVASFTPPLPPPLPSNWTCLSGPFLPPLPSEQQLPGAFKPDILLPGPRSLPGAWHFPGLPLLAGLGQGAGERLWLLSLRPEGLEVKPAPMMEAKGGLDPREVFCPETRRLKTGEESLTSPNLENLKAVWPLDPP
Summary of the method: as §1

ETS2 = target: T8, ETS2 (Homo sapiens, UniProt P15036 1-469); settings: protein: recombinant; tags: N-terminal GST; dsDNA, one strand shown
T8 sequence: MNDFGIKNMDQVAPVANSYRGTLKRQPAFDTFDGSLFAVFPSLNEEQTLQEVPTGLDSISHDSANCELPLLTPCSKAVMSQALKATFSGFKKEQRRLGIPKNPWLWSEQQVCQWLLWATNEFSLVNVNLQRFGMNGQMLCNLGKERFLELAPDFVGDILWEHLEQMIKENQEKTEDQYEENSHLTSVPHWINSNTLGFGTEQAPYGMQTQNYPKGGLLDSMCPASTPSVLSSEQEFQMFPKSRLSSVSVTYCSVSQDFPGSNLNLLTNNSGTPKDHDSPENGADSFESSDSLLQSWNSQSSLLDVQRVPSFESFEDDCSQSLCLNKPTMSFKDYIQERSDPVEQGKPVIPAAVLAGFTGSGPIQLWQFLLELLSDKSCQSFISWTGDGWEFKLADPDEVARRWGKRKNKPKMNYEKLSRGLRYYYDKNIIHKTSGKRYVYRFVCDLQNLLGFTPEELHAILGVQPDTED
Summary of the method: as §1

SPDEF = target: T9, SPDEF (Homo sapiens, UniProt O95238 1-335); settings: protein: recombinant; tags: N-terminal GST; dsDNA, one strand shown
T9 sequence: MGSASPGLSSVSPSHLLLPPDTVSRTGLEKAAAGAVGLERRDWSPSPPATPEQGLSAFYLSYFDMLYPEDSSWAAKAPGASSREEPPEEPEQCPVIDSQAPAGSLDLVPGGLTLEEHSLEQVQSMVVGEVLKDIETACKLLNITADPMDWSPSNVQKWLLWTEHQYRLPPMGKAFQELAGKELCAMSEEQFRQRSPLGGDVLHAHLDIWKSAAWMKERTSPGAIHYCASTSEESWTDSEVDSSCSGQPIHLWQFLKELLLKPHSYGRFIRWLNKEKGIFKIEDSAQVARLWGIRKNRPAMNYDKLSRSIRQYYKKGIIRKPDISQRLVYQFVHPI
Summary of the method: as §1

ETV7 = target: T10, ETV7 (Homo sapiens, UniProt Q9Y603 1-341); settings: protein: recombinant; tags: N-terminal GST; dsDNA, one strand shown
T10 sequence: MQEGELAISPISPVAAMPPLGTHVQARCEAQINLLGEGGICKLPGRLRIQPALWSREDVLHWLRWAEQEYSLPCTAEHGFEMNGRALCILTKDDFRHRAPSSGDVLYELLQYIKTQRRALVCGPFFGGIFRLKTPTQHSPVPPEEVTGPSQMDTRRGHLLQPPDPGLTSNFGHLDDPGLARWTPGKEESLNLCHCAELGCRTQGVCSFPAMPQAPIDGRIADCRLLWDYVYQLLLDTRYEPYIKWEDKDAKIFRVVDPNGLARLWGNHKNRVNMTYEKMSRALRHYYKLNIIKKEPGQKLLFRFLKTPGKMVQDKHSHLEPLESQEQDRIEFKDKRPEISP
Summary of the method: as §1

ELF5 = target: T11, ELF5 (Homo sapiens, UniProt Q9UKW6-2 1-255); settings: protein: recombinant; tags: N-terminal GST; dsDNA, one strand shown
T11 sequence: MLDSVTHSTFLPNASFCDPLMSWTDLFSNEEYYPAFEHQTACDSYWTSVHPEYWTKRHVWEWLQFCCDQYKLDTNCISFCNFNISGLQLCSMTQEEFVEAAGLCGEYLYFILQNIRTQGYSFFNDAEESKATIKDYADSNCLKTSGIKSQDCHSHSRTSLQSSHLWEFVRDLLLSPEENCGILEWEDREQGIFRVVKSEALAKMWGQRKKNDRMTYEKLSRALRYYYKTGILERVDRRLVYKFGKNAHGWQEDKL
Summary of the method: as §1

ETV3 = target: T12, ETV3 (Homo sapiens, UniProt P41162-2 1-143); settings: protein: recombinant; tags: N-terminal GST; dsDNA, one strand shown
T12 sequence: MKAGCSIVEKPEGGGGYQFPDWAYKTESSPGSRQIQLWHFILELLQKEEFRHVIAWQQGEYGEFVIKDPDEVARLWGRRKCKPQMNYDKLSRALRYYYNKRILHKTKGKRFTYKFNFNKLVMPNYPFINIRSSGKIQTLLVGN
Summary of the method: as §1

ETV6 = ETV6 (Homo sapiens, UniProt P41212 1-452); settings: protein: recombinant; tags: N-terminal GST; dsDNA, one strand shown
Sequence of ETV6 (P41212 whole entry): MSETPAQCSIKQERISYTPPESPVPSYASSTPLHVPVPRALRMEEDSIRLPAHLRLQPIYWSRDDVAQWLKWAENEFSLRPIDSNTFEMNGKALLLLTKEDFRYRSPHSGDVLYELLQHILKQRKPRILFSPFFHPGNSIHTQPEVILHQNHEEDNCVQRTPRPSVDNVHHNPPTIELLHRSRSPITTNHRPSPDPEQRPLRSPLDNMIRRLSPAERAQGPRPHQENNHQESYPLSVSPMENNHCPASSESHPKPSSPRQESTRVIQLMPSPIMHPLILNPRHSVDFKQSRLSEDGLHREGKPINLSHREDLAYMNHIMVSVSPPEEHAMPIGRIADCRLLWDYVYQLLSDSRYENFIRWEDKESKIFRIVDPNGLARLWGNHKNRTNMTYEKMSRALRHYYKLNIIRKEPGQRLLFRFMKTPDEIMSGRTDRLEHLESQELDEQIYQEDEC
Summary of the method: as §1

## AAGTCC
FEV
  binding signal: 1.34 fold enrichment (6-mer frequency, TF over GST control)
ETV5
  binding signal: 1.28 fold enrichment (6-mer frequency, TF over GST control)
HSF1
  binding signal: 1.08 fold enrichment (6-mer frequency, TF over GST control)
SPIC
  binding signal: 1.3 fold enrichment (6-mer frequency, TF over GST control)
ELF4
  binding signal: 1.19 fold enrichment (6-mer frequency, TF over GST control)
ELK4
  binding signal: 1.25 fold enrichment (6-mer frequency, TF over GST control)
ETV2
  binding signal: 1.19 fold enrichment (6-mer frequency, TF over GST control)
ELF3
  binding signal: 1.3 fold enrichment (6-mer frequency, TF over GST control)
CRX
  binding signal: 1.19 fold enrichment (6-mer frequency, TF over GST control)
ETV1
  binding signal: 1.26 fold enrichment (6-mer frequency, TF over GST control)
ERF
  binding signal: 1.08 fold enrichment (6-mer frequency, TF over GST control)
ETV3L
  binding signal: 1.21 fold enrichment (6-mer frequency, TF over GST control)
ETS2
  binding signal: 1.27 fold enrichment (6-mer frequency, TF over GST control)
SPDEF
  binding signal: 1.4 fold enrichment (6-mer frequency, TF over GST control)
ETV7
  binding signal: 1.23 fold enrichment (6-mer frequency, TF over GST control)
ELF5
  binding signal: 1.34 fold enrichment (6-mer frequency, TF over GST control)
ETV3
  binding signal: 1.37 fold enrichment (6-mer frequency, TF over GST control)
ETV6
  binding signal: 1.2 fold enrichment (6-mer frequency, TF over GST control)
